In publication PMC7862700, “An all-to-all approach to the identification of sequence-specific readers for epigenetic DNA modifications on cytosine” one finds binding signal data, which are given here for 7 sequences.

Common to all, as to assay: DAPPL (digital affinity profiling via proximity ligation, sequencing); 10 mM Tris-HCl pH 7.5, 50 mM NaCl, 1 mM DTT, 4% glycerol, room temperature, 30 min; GST-TFs on glutathione beads, 16-mer random dsDNA library, 0.1% formaldehyde crosslink after washing; high values mean tight binding
Details in all cases: protein: recombinant; tags: N-terminal GST; dsDNA, one strand shown

One experiment concerns the target T1, FLI1 (Homo sapiens, UniProt Q01543 1-452).
T1 sequence: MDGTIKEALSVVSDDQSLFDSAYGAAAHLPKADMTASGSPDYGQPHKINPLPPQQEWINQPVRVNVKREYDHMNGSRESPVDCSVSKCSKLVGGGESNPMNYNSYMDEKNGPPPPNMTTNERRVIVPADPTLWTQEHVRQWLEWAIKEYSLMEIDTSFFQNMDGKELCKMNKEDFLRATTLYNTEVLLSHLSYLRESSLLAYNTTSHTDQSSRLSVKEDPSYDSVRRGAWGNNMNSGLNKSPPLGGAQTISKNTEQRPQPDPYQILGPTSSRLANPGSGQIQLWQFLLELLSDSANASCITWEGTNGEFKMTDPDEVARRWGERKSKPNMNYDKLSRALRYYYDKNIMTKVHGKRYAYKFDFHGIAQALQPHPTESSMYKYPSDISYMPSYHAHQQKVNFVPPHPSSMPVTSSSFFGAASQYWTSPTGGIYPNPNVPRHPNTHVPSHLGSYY
The method, boiled down: (§1)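 Sequencing on an Illumina NextSeq500 followed washing, crosslinking with 0.1% formaldehyde, proximity ligation (BsaI/T4 ligase, 1 h, 37 °C) and PCR amplification of pools that had been incubated for 30 min at room temperature with 200 nmole of a random double-stranded 16-mer DNA library in Tris/NaCl/DTT/glycerol buffer. Each pool held DNA-barcoded human transcription factors, expressed in yeast as GST fusions and captured on glutathione beads, plus a tag-only sample. Binding signal is a hexamer's read frequency for a factor divided by its frequency in the tag-only sample.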

For a further experiment, the target named is T2, ELK1 (Homo sapiens, UniProt P19419 1-428).
T2 sequence: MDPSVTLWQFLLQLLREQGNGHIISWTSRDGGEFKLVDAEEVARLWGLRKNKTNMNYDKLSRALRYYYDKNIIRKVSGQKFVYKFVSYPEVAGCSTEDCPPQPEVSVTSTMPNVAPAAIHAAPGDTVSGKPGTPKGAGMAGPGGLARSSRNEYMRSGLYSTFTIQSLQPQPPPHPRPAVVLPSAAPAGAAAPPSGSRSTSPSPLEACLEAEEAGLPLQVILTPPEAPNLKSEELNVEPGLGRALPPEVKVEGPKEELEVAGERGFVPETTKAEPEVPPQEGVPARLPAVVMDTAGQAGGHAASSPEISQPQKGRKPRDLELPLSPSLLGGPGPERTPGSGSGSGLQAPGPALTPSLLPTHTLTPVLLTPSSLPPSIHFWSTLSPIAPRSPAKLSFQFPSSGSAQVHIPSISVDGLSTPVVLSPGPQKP
The method, boiled down:
as §1

The next experiment addresses T3, GABPA (Homo sapiens, UniProt Q06546 1-454).
T3 sequence: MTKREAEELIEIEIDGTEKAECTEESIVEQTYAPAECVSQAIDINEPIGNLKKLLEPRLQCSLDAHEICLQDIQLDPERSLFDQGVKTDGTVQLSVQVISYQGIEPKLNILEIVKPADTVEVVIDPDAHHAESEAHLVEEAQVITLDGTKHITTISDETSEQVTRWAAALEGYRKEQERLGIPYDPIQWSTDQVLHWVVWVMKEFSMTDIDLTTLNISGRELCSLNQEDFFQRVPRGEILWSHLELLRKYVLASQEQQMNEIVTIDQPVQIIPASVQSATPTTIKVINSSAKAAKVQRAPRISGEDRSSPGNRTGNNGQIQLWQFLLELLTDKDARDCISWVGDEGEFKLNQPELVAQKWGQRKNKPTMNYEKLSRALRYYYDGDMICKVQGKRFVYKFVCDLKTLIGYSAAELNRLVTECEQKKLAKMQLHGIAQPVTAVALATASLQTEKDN
The procedure, abridged:
as §1

The target of a further experiment is T4, ERG (Homo sapiens, UniProt P11308 1-479).
T4 sequence: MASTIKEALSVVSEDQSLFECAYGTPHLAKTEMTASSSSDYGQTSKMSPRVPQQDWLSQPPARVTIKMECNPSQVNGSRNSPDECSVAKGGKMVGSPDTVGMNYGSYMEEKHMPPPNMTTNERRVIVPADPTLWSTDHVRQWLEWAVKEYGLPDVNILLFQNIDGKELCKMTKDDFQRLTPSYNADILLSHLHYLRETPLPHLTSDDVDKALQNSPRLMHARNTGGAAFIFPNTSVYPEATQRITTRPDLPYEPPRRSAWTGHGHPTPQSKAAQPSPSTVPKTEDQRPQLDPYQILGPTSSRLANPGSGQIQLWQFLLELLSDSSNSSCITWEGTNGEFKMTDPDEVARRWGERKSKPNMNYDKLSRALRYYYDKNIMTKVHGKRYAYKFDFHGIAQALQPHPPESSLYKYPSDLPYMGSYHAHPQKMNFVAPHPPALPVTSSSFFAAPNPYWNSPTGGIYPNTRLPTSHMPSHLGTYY
The procedure, abridged: as §1

For a further experiment, the target named is ELF1 (Homo sapiens, UniProt P32519 1-619). The method, boiled down: as §1
A further experiment concerns the target T5, EHF (Homo sapiens, UniProt Q9NZC4 1-300).
T5 sequence: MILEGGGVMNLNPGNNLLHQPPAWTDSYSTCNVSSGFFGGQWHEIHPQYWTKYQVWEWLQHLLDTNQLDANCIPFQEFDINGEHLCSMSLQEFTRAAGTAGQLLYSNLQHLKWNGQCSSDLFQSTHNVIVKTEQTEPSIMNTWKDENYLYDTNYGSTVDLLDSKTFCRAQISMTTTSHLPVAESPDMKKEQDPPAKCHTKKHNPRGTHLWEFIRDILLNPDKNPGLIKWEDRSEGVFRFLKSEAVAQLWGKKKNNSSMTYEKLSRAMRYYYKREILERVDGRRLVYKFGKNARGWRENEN
The method, boiled down: as §1

For the next experiment, the target named is SPI1 (Homo sapiens, UniProt P17947 1-270). The procedure, abridged: as §1
A further experiment addresses SPIB (Homo sapiens, UniProt Q01892 1-262). The procedure, abridged:
as §1

In the next experiment the target is T6, ELK3 (Homo sapiens, UniProt P41970 1-407).
T6 sequence: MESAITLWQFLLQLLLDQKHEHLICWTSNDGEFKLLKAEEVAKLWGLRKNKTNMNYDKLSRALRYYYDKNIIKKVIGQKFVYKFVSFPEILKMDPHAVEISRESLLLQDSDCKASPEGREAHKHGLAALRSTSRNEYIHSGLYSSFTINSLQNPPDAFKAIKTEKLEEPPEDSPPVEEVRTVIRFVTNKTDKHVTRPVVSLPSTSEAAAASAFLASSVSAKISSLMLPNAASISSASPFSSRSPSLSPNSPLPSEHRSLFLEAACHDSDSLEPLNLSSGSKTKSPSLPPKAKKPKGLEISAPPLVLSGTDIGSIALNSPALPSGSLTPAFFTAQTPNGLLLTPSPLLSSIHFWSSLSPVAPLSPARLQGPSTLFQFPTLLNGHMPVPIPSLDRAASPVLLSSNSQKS
The method, boiled down: as §1

ELF1, sequence (P32519 whole entry): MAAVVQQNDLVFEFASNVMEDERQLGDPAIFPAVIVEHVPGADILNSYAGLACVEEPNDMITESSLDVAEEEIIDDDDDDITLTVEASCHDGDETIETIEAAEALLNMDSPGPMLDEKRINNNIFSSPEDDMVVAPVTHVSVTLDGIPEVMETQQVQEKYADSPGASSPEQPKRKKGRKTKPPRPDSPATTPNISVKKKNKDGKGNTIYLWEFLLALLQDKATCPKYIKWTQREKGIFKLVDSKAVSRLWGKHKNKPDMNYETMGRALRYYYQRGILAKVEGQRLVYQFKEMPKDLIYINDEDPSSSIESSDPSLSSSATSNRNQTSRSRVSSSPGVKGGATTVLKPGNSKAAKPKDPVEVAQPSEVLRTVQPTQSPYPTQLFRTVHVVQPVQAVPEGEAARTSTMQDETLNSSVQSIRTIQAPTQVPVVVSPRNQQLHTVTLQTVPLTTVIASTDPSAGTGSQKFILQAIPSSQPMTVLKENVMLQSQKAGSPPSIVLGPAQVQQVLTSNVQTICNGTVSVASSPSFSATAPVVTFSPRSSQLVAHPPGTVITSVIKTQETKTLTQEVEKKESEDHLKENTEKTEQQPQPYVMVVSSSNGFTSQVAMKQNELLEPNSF
SPIB, sequence (Q01892 whole entry): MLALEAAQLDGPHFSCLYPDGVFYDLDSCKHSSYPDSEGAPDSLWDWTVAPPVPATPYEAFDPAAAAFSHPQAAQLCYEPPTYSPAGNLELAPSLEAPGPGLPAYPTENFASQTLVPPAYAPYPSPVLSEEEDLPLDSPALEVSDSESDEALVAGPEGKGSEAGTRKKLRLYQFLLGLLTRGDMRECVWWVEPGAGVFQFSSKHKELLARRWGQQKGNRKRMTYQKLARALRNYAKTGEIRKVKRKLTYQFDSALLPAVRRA

Take CAATTT: the binding signal with FLI1 was 1.26 fold enrichment (6-mer frequency, TF over GST control); with ELK1, 1.35 fold enrichment (6-mer frequency, TF over GST control); with GABPA, 1.37 fold enrichment (6-mer frequency, TF over GST control); with ERG it was 1.43 fold enrichment (6-mer frequency, TF over GST control); with ELF1 it was 1.29 fold enrichment (6-mer frequency, TF over GST control); with EHF, 1.28 fold enrichment (6-mer frequency, TF over GST control). For the same sequence, the binding signal is 1.32 fold enrichment (6-mer frequency, TF over GST control) in the experiment with SPI1; 1.43 fold enrichment (6-mer frequency, TF over GST control) with SPIB; 1.12 fold enrichment (6-mer frequency, TF over GST control) with ELK3.
As for CTCCGA, the binding signal is 1.35 fold enrichment (6-mer frequency, TF over GST control) with FLI1; 1.42 fold enrichment (6-mer frequency, TF over GST control) with ELK1; 1.45 fold enrichment (6-mer frequency, TF over GST control) with GABPA; 1.34 fold enrichment (6-mer frequency, TF over GST control) with ERG; 1.37 fold enrichment (6-mer frequency, TF over GST control) with ELF1; 1.39 fold enrichment (6-mer frequency, TF over GST control) with EHF. In addition, the binding signal with SPI1 was 1.44 fold enrichment (6-mer frequency, TF over GST control); with SPIB, 1.52 fold enrichment (6-mer frequency, TF over GST control); with ELK3 it was 1.33 fold enrichment (6-mer frequency, TF over GST control).
For ATACCT, the binding signal with FLI1 is 1.13 fold enrichment (6-mer frequency, TF over GST control); with ELK1, 1.18 fold enrichment (6-mer frequency, TF over GST control); with GABPA it was 1.07 fold enrichment (6-mer frequency, TF over GST control); in the experiment with ERG, 1.05 fold enrichment (6-mer frequency, TF over GST control); with ELF1 it was 1.13 fold enrichment (6-mer frequency, TF over GST control); in the experiment with EHF, 1.08 fold enrichment (6-mer frequency, TF over GST control). Besides, the binding signal with SPI1 was 1.04 fold enrichment (6-mer frequency, TF over GST control); in the experiment with SPIB, 1.1 fold enrichment (6-mer frequency, TF over GST control); in the experiment with ELK3, 1.08 fold enrichment (6-mer frequency, TF over GST control).
Take GCTCCA: the binding signal with FLI1 was 1.23 fold enrichment (6-mer frequency, TF over GST control); in the experiment with ELK1, 1.17 fold enrichment (6-mer frequency, TF over GST control); with GABPA, 1.33 fold enrichment (6-mer frequency, TF over GST control); in the experiment with ERG, 1.18 fold enrichment (6-mer frequency, TF over GST control); with ELF1, 1.2 fold enrichment (6-mer frequency, TF over GST control); in the experiment with EHF, 1.19 fold enrichment (6-mer frequency, TF over GST control). Besides, the binding signal is 1.28 fold enrichment (6-mer frequency, TF over GST control) with SPI1; 1.3 fold enrichment (6-mer frequency, TF over GST control) in the experiment with SPIB; 1.17 fold enrichment (6-mer frequency, TF over GST control) in the experiment with ELK3.
As to TAGTTT, the binding signal with FLI1 is 1.23 fold enrichment (6-mer frequency, TF over GST control); with ELK1 it was 1.19 fold enrichment (6-mer frequency, TF over GST control); with GABPA, 1.25 fold enrichment (6-mer frequency, TF over GST control); in the experiment with ERG, 1.14 fold enrichment (6-mer frequency, TF over GST control); with ELF1, 1.22 fold enrichment (6-mer frequency, TF over GST control); with EHF, 1.21 fold enrichment (6-mer frequency, TF over GST control). Also, the binding signal with SPI1 is 1.12 fold enrichment (6-mer frequency, TF over GST control); in the experiment with SPIB it was 1.13 fold enrichment (6-mer frequency, TF over GST control); with ELK3, 1.23 fold enrichment (6-mer frequency, TF over GST control).
Consider AATTCC, for which the binding signal is 1.95 fold enrichment (6-mer frequency, TF over GST control) with FLI1; 1.93 fold enrichment (6-mer frequency, TF over GST control) with ELK1; 1.81 fold enrichment (6-mer frequency, TF over GST control) with GABPA; 1.96 fold enrichment (6-mer frequency, TF over GST control) in the experiment with ERG; 1.86 fold enrichment (6-mer frequency, TF over GST control) with ELF1; 2.05 fold enrichment (6-mer frequency, TF over GST control) with EHF. The binding signal in the experiment with SPI1 is 1.89 fold enrichment (6-mer frequency, TF over GST control); in the experiment with SPIB it was 2.02 fold enrichment (6-mer frequency, TF over GST control); with ELK3, 1.94 fold enrichment (6-mer frequency, TF over GST control).
Take AACAAA: the binding signal in the experiment with FLI1 is 1.18 fold enrichment (6-mer frequency, TF over GST control); in the experiment with ELK1 it was 1.16 fold enrichment (6-mer frequency, TF over GST control); in the experiment with GABPA, 1.1 fold enrichment (6-mer frequency, TF over GST control); in the experiment with ERG, 1.18 fold enrichment (6-mer frequency, TF over GST control); with ELF1, 1.14 fold enrichment (6-mer frequency, TF over GST control); with EHF, 1.17 fold enrichment (6-mer frequency, TF over GST control). Further, the binding signal with SPI1 was 1.16 fold enrichment (6-mer frequency, TF over GST control); in the experiment with SPIB, 1.15 fold enrichment (6-mer frequency, TF over GST control); in the experiment with ELK3, 1.27 fold enrichment (6-mer frequency, TF over GST control).
